Reference: PubChem BioAssay (Tox21)
Inconclusive results are not listed. Where a call stands in place of a potency, no number is given. Activity calls are given as the source filed them. Unless noted, calls come from the whole dose curve; as a rule, active = well fitted curve in the direction sought with a large enough effect in the repeat runs; inconclusive = weak or mixed curves; inactive = no such curve, though single readings can be large; an effect the other way counts as inactive or inconclusive.

How the values were obtained:
[1] = biological target: Retinoic acid receptor RXR-alpha (Homo sapiens) (UniProt P19793); assay: qHTS assay to identify small molecule agonists of the RXR signaling pathway (AID 1159527; calls by dose curve; note: nearly all actives have a fitted effect of over 35% in size; note: potency is the fitted concentration of half-maximal effect)
How it was run: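 Cells plated at 2,000/well, rested 5 hr at 37 C, pin-dosed with DMSO compound solutions, incubated 16 hr, then loaded with B/G FRET substrate for 2 hr at RT before dual-emission fluorescence reading.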

[2] = qHTS assay to identify small molecule agonists of the RXR signaling pathway - cell viability counter screen (AID 1159529);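 note: HEK 293T cells carrying an RXR-alpha UAS beta-lactamase reporter; nearly all actives have a fitted effect of over 50% in size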
How it was run: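 Steps: seed RXR-alpha-UAS-bla HEK 293T cells in assay medium containing 2% charcoal-stripped FBS; incubate 5 hr; add compounds in DMSO; incubate 16 hr at 37 C; after the bla read, add CellTiter-Glo and read luminescence at 30 min.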

[3] = qHTS assay to identify small molecule antagonists of the retinoid acid receptor (RAR) signaling pathway - cell viability counter screen (AID 1159551); note: nearly all actives have a fitted effect of over 35% in size
How it was run: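 ATP-based viability, C3RL4 cells, 6 h at 37 C with 1 uM final retinol co-added after compound; luminescence read 30 min post CellTiter-Glo, RT.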

[4] = qHTS assay to identify small molecule antagonists of the retinoic acid receptor (RAR) signaling pathway (AID 1159552; note: nearly all actives have a fitted effect of over 50% in size)
How it was run: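 Retinol at 1 uM final stimulated RARE-luciferase expression in C3RL4 cells exposed to test compounds for 6 hr at 37 C. Reduced luminescence, read 30 min after detection reagent, indicated pathway antagonism.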

[5] = qHTS assay to identify small molecule antagonists of the estrogen related receptor (ERR) signaling pathway from Tox21 library - cell viability counter screen (AID 1224834); note: nearly all actives have a fitted effect of over 30% in size; note: potency is the fitted concentration of half-maximal effect
How it was run: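 Compounds in DMSO were pinned onto ERR cells that had been incubated for 6 h, and the plates were held at 37 C for 17.5 h. CellTiter-Fluor reagent was then added and fluorescence was measured after 30 min.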

[6] = biological target: Luciferin 4-monooxygenase (Photinus pyralis) (UniProt P08659); assay: qHTS assay to identify small molecule inhibitors of firefly luciferase (AID 1224835); note: nearly all actives have a fitted effect of over 25% in size; note: potency is the fitted concentration of half-maximal effect
How it was run: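 Quantitative HTS format; KM concentrations of both substrates. Purified P. pyralis FLuc activity quantified from luminescence images.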

[7] = qHTS assay to identify small molecule agonists of the constitutive androstane receptor (CAR) signaling pathway - cell viability counter screen (AID 1224836); note: nearly all actives have a fitted effect of over 45% in size
How it was run: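 Cells were seeded and incubated 4 hrs. Compounds were added across 15 concentrations together with PK11195 at 0.75 uM final. Plates were incubated 23 hrs at 37 C. CellTiter-Fluor was added and fluorescence measured.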

[8] = qHTS assay to identify small molecule antagonists of the constitutive androstane receptor (CAR) signaling pathway - cell viability counter screen (AID 1224837); note: nearly all actives have a fitted effect of over 45% in size; note: potency is the fitted concentration of half-maximal effect
How it was run: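 Cells are seeded, rested 4 hr at 37 C/5% CO2, dosed with compound (15-point series) and 50 nM CITCO, incubated a further 23 hr, and then CellTiter-Fluor reagent is added before fluorescence is read. The line is HepG2 with stable hCAR and CYP2B6-2.2kb.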

[9] = qHTS assay to identify small molecule antagonists of the estrogen related receptor signaling pathway with the pleiotropic PPARgamma coactivator (PGC) from Tox21 10K library - cell viability counter screen (AID 1224840; active = well fitted cell-killing curve with a large enough effect in the repeat runs, not every such curve was filed as active; note: nearly all actives have a fitted effect of over 40% in size)
How it was run: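 Cell viability is measured by CellTiter-Fluor fluorescence in PGC/ERR cells that receive compounds after a 6-hour attachment period and are then incubated 17.5 hours at 37 C.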

[10] = biological target: Nuclear receptor subfamily 1 group I member 3 (Homo sapiens) (UniProt Q14994); assay: qHTS assay to identify small molecule antagonists of the constitutive androstane receptor (CAR) signaling pathway (AID 1224838);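 note: HepG2 cells stably expressing hCAR with CYP2B6 luciferase reporter stimulated by CITCO; nearly all actives have a fitted effect of over 40% in size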
How it was run: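 Luminescence from a CYP2B6-2.2kb promoter reporter in hCAR-expressing HepG2 cells reflects CAR signaling. Cells received compounds at 15 concentrations and 50 nM CITCO (final), then incubated 24 h at 37 C/5% CO2.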

[11] = biological target: Nuclear receptor subfamily 1 group I member 3 (Homo sapiens) (UniProt Q14994); assay: qHTS assay to identify small molecule agonists of the constitutive androstane receptor (CAR) signaling pathway (AID 1224839); note: nearly all actives have a fitted effect of over 15% in size; note: potency is the fitted concentration of half-maximal effect;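 for activation: HepG2 cells stably carrying human CAR and a CYP2B6 luciferase reporter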
How it was run: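 Cells were plated and incubated 4 hrs, then dosed with compounds at 15 concentrations. PK11195 was added to 0.75 uM final. After 24 hrs at 37 C, luciferase luminescence was measured.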

[12] = qHTS assay to identify small molecule antagonists of the estrogen related receptor signaling pathway with the pleiotropic PPARgamma coactivator (PGC) from Tox21 10K library (AID 1224841; call rule not given here; note: actives are mostly falling curves and most rising ones were filed inactive; nearly all actives have a fitted effect of over 50% in size)
How it was run: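 Cells stably carrying the PGC/ERR reporter, seeded at 2,000 per well, received pin-transferred compounds 6 h post-plating. Exposure lasted 18 h at 37 C. Signal: One-Glo luminescence.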

[13] = qHTS assay to identify small molecule agonists of the estrogen related receptor signaling pathway with the pleiotropic PPARgamma coactivator (PGC) from Tox21 10K library (AID 1224842); note: nearly all actives have a fitted effect of over 15% in size
How it was run: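 PGC/ERR reporter cells (NTP line) were seeded 2,000 per well, rested 6 h at 37 C/5% CO2, then pin-dosed with compounds in DMSO for 18 h at 37 C; luciferase read by One-Glo luminescence after 30 min at room temperature.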

[14] = qHTS assay to identify small molecule agonists of the retinoic acid receptor (RAR) signaling pathway (AID 1159553); settings: C3RL4 RARE luciferase reporter, agonist, 6 h; activation: at 73.3 µM (top of the series)
How it was run: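 Quantitative high-throughput format: the Tox21 10K library was tested on C3RL4 RARE-luciferase cells for 6 hr at 37 C and 5% CO2, with luminescence measured after a 30 min room-temperature reagent step.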

[15] = qHTS assay to identify small molecule agonists of the estrogen related receptor (ERR) signaling pathway (AID 1224820)
How it was run: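 Luminescence readout (One-Glo, 30 min RT) from NTP-supplied ERR cell line exposed to compounds for 18 h at 37 C. Cells seeded 2,000 per well and pre-incubated 6 h before pin-tool compound transfer.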

[16] = qHTS assay to identify small molecule agonists of the estrogen related receptor signaling pathway with the pleiotropic PPARgamma coactivator (PGC) (AID 1224823)
How it was run: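 Luminescence readout (One-Glo, 30 min RT) from PGC/ERR cell line treated 18 h at 37 C with pin-tool-delivered DMSO compound solutions; cells plated 6 h before dosing. Quantitative HTS format.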

[17] = qHTS assay to identify small molecule antagonists of the estrogen related receptor (ERR) signaling pathway - cell viability counter screen (AID 1224818);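 note: viability measured after 17.5 h of compound exposure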
How it was run: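 Quantitative high-throughput viability counter screen in ERR cells. Compounds (DMSO) incubated 17.5 h at 37 C; read-out was CellTiter-Fluor fluorescence.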

[18] = system: estrogen-related receptor alpha (ERRalpha) with PGC-1alpha coactivator, human; assay: qHTS assay to identify small molecule antagonists of the estrogen related receptor signaling pathway with the pleiotropic PPARgamma coactivator (PGC) (AID 1224821; calls by dose curve;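 note: lower luminescence signal means antagonism of PGC/ERR signalling; nearly all actives have a fitted effect of over 50% in size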)
How it was run: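 PGC/ERR reporter cells; 6 h pre-incubation 37 C/5% CO2; pin-tool compound in DMSO, 18 h 37 C; One-Glo added, 30 min RT; luminescence read. qHTS antagonist mode.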

Sequence of Luciferin 4-monooxygenase (Photinus pyralis) (P08659 whole entry, looked up): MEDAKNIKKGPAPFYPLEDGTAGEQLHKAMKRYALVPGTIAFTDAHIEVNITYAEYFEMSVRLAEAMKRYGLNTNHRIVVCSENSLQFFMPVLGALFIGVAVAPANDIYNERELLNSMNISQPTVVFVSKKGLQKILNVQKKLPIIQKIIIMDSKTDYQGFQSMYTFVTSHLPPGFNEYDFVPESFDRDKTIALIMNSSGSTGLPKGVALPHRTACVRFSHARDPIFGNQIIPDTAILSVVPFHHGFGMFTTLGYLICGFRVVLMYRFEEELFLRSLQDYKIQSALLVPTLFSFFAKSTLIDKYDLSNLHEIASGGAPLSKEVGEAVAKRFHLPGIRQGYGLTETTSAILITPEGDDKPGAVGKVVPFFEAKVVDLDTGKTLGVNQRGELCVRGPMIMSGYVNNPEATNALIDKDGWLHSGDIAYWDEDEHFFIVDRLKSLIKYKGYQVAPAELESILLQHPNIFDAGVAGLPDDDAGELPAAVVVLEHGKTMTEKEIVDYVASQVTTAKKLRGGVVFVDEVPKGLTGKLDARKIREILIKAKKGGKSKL
Sequence of Retinoic acid receptor RXR-alpha (Homo sapiens) (P19793 whole entry, looked up): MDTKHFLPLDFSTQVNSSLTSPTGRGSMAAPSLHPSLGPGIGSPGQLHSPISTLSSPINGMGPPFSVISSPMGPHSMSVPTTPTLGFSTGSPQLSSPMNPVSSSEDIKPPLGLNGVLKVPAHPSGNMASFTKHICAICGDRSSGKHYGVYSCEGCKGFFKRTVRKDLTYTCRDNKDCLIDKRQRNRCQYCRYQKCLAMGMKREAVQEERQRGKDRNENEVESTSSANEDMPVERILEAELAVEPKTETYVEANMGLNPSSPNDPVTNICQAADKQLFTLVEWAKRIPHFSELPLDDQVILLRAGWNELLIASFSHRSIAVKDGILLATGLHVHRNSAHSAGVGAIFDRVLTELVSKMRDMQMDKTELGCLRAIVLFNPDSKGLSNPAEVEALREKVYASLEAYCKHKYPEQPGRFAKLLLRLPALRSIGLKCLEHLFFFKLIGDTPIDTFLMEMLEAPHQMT
Sequence of Nuclear receptor subfamily 1 group I member 3 (Homo sapiens) (Q14994 whole entry, looked up): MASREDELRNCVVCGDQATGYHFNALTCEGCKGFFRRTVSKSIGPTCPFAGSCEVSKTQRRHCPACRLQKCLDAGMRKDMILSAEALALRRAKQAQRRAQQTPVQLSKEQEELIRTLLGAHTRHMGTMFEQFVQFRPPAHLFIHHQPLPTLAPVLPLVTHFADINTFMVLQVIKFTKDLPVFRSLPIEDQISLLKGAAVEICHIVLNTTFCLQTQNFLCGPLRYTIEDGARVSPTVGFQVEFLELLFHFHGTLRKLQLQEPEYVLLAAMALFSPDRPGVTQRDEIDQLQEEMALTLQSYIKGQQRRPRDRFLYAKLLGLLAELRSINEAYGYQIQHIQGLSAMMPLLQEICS

SMILES | Potency [1] | Potency [2] | Potency [3] | Potency [4] | Potency [5] | Potency [6] | Potency [7] | Potency [8] | Potency [9] | Potency [10] | Potency [11] | Potency [12] | Potency [13] | Potency [14] | outcome [15] | outcome [16] | outcome [17] | outcome [18]
O=C1c2ccccc2C(=O)C1c1nc2ccccc2c(Br)c1O | inactive | inactive | inactive | inactive | inactive | 17.8 µM (active) | inactive | inactive | inactive | – | – | – | – | – | – | – | – | –
CC(C)(C)C(=O)C(=O)O | inactive | inactive | inactive | inactive | inactive | – | inactive | inactive | inactive | inactive | inactive | – | – | – | – | – | – | –
CC(C)=CC(=O)C=C(C)C | inactive | inactive | inactive | inactive | inactive | inactive | inactive | inactive | inactive | inactive | inactive | inactive | inactive | – | – | – | – | –
CC(=O)OCC(=O)NCCCOc1cccc(CN2CCCCC2)c1 | inactive | inactive | inactive | – | inactive | inactive | – | inactive | inactive | inactive | inactive | – | inactive | – | – | – | – | –
CC[N+](CC)(CCNC(=O)C(=O)NCC[N+](CC)(CC)Cc1ccccc1Cl)Cc1ccccc1Cl | inactive | inactive | inactive | inactive | – | – | inactive | inactive | inactive | – | – | – | inactive | inactive | – | – | – | –
CCCCCCCCOc1ccc(C(=O)O)cc1 | 19.3 µM (active) | inactive | inactive | – | inactive | 31.4 µM (active) | inactive | inactive | inactive | inactive | – | – | – | – | – | – | – | –
CCOC(C)=O | inactive | inactive | inactive | inactive | – | inactive | inactive | inactive | inactive | inactive | inactive | – | – | – | – | – | – | –
CCCCN(CCN(CCCC)C(=O)N1CCOCC1)C(=O)N1CCOCC1 | inactive | inactive | inactive | inactive | inactive | inactive | inactive | inactive | inactive | inactive | inactive | – | – | – | – | – | – | –
CCC1(CO)COCOC1 | inactive | inactive | inactive | inactive | – | – | inactive | inactive | inactive | – | – | inactive | inactive | – | – | – | – | –
NNC(=O)CP(=O)(c1ccccc1)c1ccccc1 | inactive | inactive | inactive | inactive | inactive | inactive | – | inactive | inactive | – | – | – | – | – | – | – | – | –
Oc1cccc(Nc2ccccc2)c1 | inactive | inactive | inactive | inactive | inactive | 37.1 µM (active) | inactive | inactive | inactive | inactive | – | – | – | – | – | – | – | –
CC(O)c1ccccc1 (centres undefined) | inactive | inactive | inactive | inactive | – | – | inactive | inactive | inactive | inactive | inactive | inactive | – | – | – | – | – | –
Cc1ccccc1N=C(N)Nc1ccccc1C | inactive | inactive | inactive | inactive | inactive | inactive | inactive | inactive | inactive | inactive | inactive | – | – | – | – | – | – | –
CN1C[C@H](C(=O)N[C@]2(C)O[C@@]3(O)[C@@H]4CCCN4C(=O)[C@H](Cc4ccccc4)N3C2=O)C[C@@H]2c3cccc4[nH]cc(c34)C[C@H]21 | inactive | – | inactive | inactive | 26.6 µM (active) | – | – | – | – | inactive | inactive | – | – | inactive | inactive | inactive | – | –
CNC(=O)c1cnn(-c2nc(N)c3ncn([C@@H]4O[C@H](CO)[C@@H](O)[C@H]4O)c3n2)c1 | inactive | – | inactive | inactive | – | inactive | inactive | inactive | inactive | inactive | inactive | – | – | inactive | – | – | – | –
CC(CC1c2ccccc2CCc2ccccc21)CN(C)C (centres undefined) | inactive | – | inactive | – | 33.5 µM (active) | inactive | – | 29.8 µM (active) | inactive | – | – | – | – | inactive | – | – | – | –
Nc1cccc2c1CN(C1CCC(=O)NC1=O)C2=O (centres undefined) | inactive | – | inactive | inactive | inactive | – | inactive | inactive | inactive | inactive | inactive | – | – | inactive | – | – | – | –
COC(=O)CCS | inactive | – | inactive | – | inactive | inactive | inactive | inactive | inactive | inactive | inactive | – | – | – | – | – | – | –
CCCCN1CCCC1C(=O)Nc1c(C)cc(C)cc1C (centres undefined) | inactive | – | inactive | inactive | inactive | – | – | inactive | inactive | inactive | 29.8 µM (active) | – | – | inactive | – | – | – | –
c1ccc2c(c1)CCc1ccccc1N2 | inactive | – | inactive | inactive | inactive | 63.6 µM (active) | inactive | inactive | inactive | inactive | 54.8 µM (active) | – | – | inactive | – | – | – | –
CC1=C(CC=O)C(C)(C)CCC1 | inactive | – | inactive | – | inactive | inactive | inactive | inactive | inactive | – | – | – | – | – | – | – | – | –
O=[N+]([O-])c1ccc(Nc2ccc(Nc3ccccc3)c(S(=O)(=O)O)c2)c([N+](=O)[O-])c1 | inactive | inactive | inactive | – | – | inactive | – | inactive | inactive | inactive | inactive | – | – | – | – | – | – | –
CC(=O)Nc1ccc(C)cc1C | inactive | inactive | inactive | – | – | – | inactive | inactive | inactive | inactive | inactive | inactive | – | – | – | – | – | –
N#CCc1ccc(Cl)cc1Cl | inactive | – | inactive | inactive | inactive | inactive | inactive | inactive | inactive | inactive | inactive | – | inactive | inactive | – | – | – | –
CCOC(=O)C1=C(C)NC(C)=C(C(=O)OC)C1c1cccc(Cl)c1Cl (centres undefined) | inactive | – | inactive | – | inactive | inactive | inactive | inactive | inactive | inactive | inactive | – | inactive | – | inactive | inactive | inactive | inactive
